Test systems include MALME-3M melanoma; MDA-MB-231 breast; RXF 393 renal; SF-268 CNS; SF-295 CNS; SF-539 CNS; UACC-257 melanoma; M14 melanoma; HCT-15 colon; HT29 colon; SNB-75 CNS; SNB-19 CNS; U251 CNS; PC-3 prostate; SK-MEL-5 melanoma; UACC-62 melanoma; LOX IMVI melanoma; SK-MEL-28 melanoma; SK-MEL-2 melanoma.
Assay in all cases: NCI-60 one-dose screen, 48 h (100 = growth as untreated, 0 = no growth, -100 = all killed)
What all share (details): 10 µM unless noted

Molecules are shown by their SMILES. Compounds without any hit were thinned out: in the full panel of roughly 83,000, 20% have a hit.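 Testing used 96-well plates and a 48-hour single-concentration exposure. Example: -40 means 40% of the starting cells died.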 A number with no mark means an inactive call. The source made the active and inactive calls. The calls were made as follows: active = growth percent below 10; inactive = the rest.

The source of these data is PubChem BioAssay (NCI).

`Cn1cc(-c2csc(-c3c[nH]c4ncccc34)n2)c2cc(Br)cnc21`: the growth is 32.8% with MALME-3M melanoma; -1.21% (active) in the test with MDA-MB-231 breast; 26.1% in the test with RXF 393 renal; 64.8% in the test on SF-268 CNS; -1.78% (active) in the test with SF-295 CNS; 70.1% in the test on SF-539 CNS. The growth in the test with UACC-257 melanoma is 57.1%; in the test with M14 melanoma, 35.2%; in the test with HCT-15 colon it was 66.8%; in the test on HT29 colon, 50.6%; in the test with SNB-75 CNS, -28.8% (active); in the test with SNB-19 CNS, 50.5%. The growth with U251 CNS is 3.32% (active); with PC-3 prostate, 34.9%; with SK-MEL-5 melanoma, 35.8%; in the test on UACC-62 melanoma, 32.5%; with LOX IMVI melanoma it was 20.5%; in the test with SK-MEL-28 melanoma, 27.7%. For the same molecule, the growth in the test on SK-MEL-2 melanoma was 78.2%.
Consider `c1cncc(CNc2ccccc2-c2nnc(Nc3ccc4c(c3)OCO4)o2)c1`, for which the growth in the test with MALME-3M melanoma was 32.1%; in the test with MDA-MB-231 breast, 16.3%; in the test with RXF 393 renal, -2.33% (active); with SF-268 CNS, 33.5%; in the test on SF-295 CNS it was 5.25% (active); in the test with SF-539 CNS, 0.107% (active). For the same molecule, the growth was 56.2% in the test on UACC-257 melanoma; 9.13% (active) with M14 melanoma; 10.2% in the test on HCT-15 colon; 8.59% (active) with HT29 colon; 38.7% with SNB-19 CNS; 23% with U251 CNS. Further, the growth is 27.9% in the test with PC-3 prostate; -4.21% (active) with SK-MEL-5 melanoma; 3.81% (active) in the test with UACC-62 melanoma; 8.28% (active) with LOX IMVI melanoma; 43.7% with SK-MEL-28 melanoma; 65.8% in the test with SK-MEL-2 melanoma.
In the case of `NNC(=O)C1CC2c3ccccc3C1c1ccccc12` (configuration not stated), the growth was 123% in the test on MALME-3M melanoma; 102% in the test with MDA-MB-231 breast; 116% in the test with RXF 393 renal; 98.7% in the test on SF-268 CNS; 105% in the test on SF-295 CNS; 99% in the test on SF-539 CNS. For the same molecule, the growth in the test on UACC-257 melanoma is 118%; with M14 melanoma it was 111%; in the test with HCT-15 colon it was 111%; with HT29 colon, 104%; in the test on SNB-75 CNS, 90.8%; with SNB-19 CNS, 107%. The growth was 110% in the test on U251 CNS; 98.5% with PC-3 prostate; 110% in the test on SK-MEL-5 melanoma; 97.1% in the test on UACC-62 melanoma; 108% in the test with SK-MEL-28 melanoma; 109% in the test on SK-MEL-2 melanoma.
Take `CC(C)[C@]12O[C@H]1[C@@H]1O[C@]13[C@]1(O[C@H]1C[C@H]1C4=C(CC[C@@]13C)C(=O)OC4)[C@@H]2OC(=O)CN(C)C`: the growth was -45.2% (active) in the test with MALME-3M melanoma; 27.8% in the test on MDA-MB-231 breast; -61.9% (active) in the test on RXF 393 renal; -10.2% (active) in the test with SF-268 CNS; -27.6% (active) in the test on SF-295 CNS; -23% (active) with SF-539 CNS. For the same molecule, the growth was -2.52% (active) in the test on UACC-257 melanoma; -74.2% (active) with M14 melanoma; 9.18% (active) in the test with HCT-15 colon; 0.899% (active) in the test with HT29 colon; -65.4% (active) with SNB-75 CNS; 23% with SNB-19 CNS. For the same molecule, the growth is 15.4% in the test on U251 CNS; 19.6% with PC-3 prostate; -20.1% (active) in the test with SK-MEL-5 melanoma; -34.8% (active) in the test on UACC-62 melanoma; 1.04% (active) in the test on SK-MEL-28 melanoma; -60% (active) with SK-MEL-2 melanoma.
Take `Cn1cc(-c2csc(-c3cn(C)c4ncccc34)n2)c2cccnc21`: the growth in the test on MALME-3M melanoma was 106%; with MDA-MB-231 breast, 93.7%; in the test with RXF 393 renal, 98.4%; in the test with SF-268 CNS it was 106%; in the test on SF-295 CNS, 98.3%; with SF-539 CNS, 99%. The growth was 99.8% in the test with UACC-257 melanoma; 96% in the test on M14 melanoma; 90.6% in the test on HCT-15 colon; 98.7% with HT29 colon; 75.7% in the test on SNB-75 CNS; 94% with SNB-19 CNS. Besides, the growth with U251 CNS is 96%; with PC-3 prostate, 86.9%; in the test with SK-MEL-5 melanoma, 84.9%; in the test on UACC-62 melanoma, 79.4%; with LOX IMVI melanoma, 95%; with SK-MEL-28 melanoma, 101%. For the same molecule, in the test with SK-MEL-2 melanoma, the growth was 107%.
Turning to `O=C(C(=O)N1CCOCC1)c1ccc(OC2OC(CO)C(O)C(O)C2O)cc1` (configuration not stated), the growth in the test with MALME-3M melanoma is 129%; with MDA-MB-231 breast, 107%; in the test on RXF 393 renal, 112%; with SF-268 CNS, 115%; with SF-295 CNS it was 115%; with SF-539 CNS it was 96.3%. The growth with UACC-257 melanoma was 96.5%; in the test with M14 melanoma, 102%; in the test with HCT-15 colon it was 104%; in the test with HT29 colon it was 100%; in the test on SNB-75 CNS, 89.5%; with SNB-19 CNS it was 102%. Besides, the growth is 105% in the test on U251 CNS; 110% in the test with PC-3 prostate; 108% in the test on SK-MEL-5 melanoma; 103% in the test with UACC-62 melanoma; 105% with SK-MEL-28 melanoma; 96.2% in the test with SK-MEL-2 melanoma.
For `COc1ccc(C2=NNC(c3cc(Cc4ccc(O)c(C5CC(c6ccc(OC)cc6)=NN5)c4)ccc3O)C2)cc1` (configuration not stated), the growth was 78.9% in the test on MALME-3M melanoma; 58.3% with MDA-MB-231 breast; 72.6% in the test on RXF 393 renal; 44% with SF-268 CNS; 6.47% (active) in the test with SF-295 CNS; 57.2% in the test on SF-539 CNS. For the same molecule, the growth with UACC-257 melanoma is 70.6%; with M14 melanoma it was 59.3%; in the test with HCT-15 colon it was 43.3%; in the test with HT29 colon it was 92.2%; in the test with SNB-75 CNS, 46.6%; in the test on SNB-19 CNS, 48.2%. In addition, the growth in the test on U251 CNS is 24.8%; in the test on PC-3 prostate, 42.4%; in the test on SK-MEL-5 melanoma, 47.4%; in the test on UACC-62 melanoma, 49.2%; with SK-MEL-28 melanoma, 79.4%; with SK-MEL-2 melanoma, 20.1%.
On to `O=C(CCc1nnc2sc(-c3ccc(Cl)cc3Cl)nn12)c1nc2ccccc2[nH]1`, for which the growth in the test on MALME-3M melanoma is -26.5% (active); in the test with MDA-MB-231 breast, -54.2% (active); in the test with RXF 393 renal, -92.9% (active); in the test on SF-268 CNS, 15.2%; with SF-295 CNS, -37.4% (active); in the test with SF-539 CNS, -19% (active). Moreover, the growth in the test on UACC-257 melanoma is -69.9% (active); in the test with M14 melanoma it was -47.5% (active); in the test with HCT-15 colon, -31.8% (active); in the test with HT29 colon, -12.9% (active); in the test with SNB-75 CNS it was -45.8% (active); in the test with SNB-19 CNS, 7.75% (active). Also, the growth is -83.1% (active) in the test on U251 CNS; -38.5% (active) in the test with PC-3 prostate; -70.2% (active) with SK-MEL-5 melanoma; -85.1% (active) in the test with UACC-62 melanoma; -58% (active) in the test with LOX IMVI melanoma; -60.1% (active) in the test with SK-MEL-28 melanoma. Besides, in the test with SK-MEL-2 melanoma, the growth is -68.9% (active).
